# Compounds with a hit are over-represented: about 11% of the library has one in this group of screens.
# Pf growth 48h – inhibits P. falciparum growth in the first generation, 48 h; P. falciparum luciferase growth in erythrocytes, 48 h; Potency, µM (titrated, usually from 28.7 µM), for inactives: top-dose activity change, negative = inhibition, most hits filed as inhibitors; hit rate 5.9% among 310,000; AID 504832
#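 Here the parasites carry a stable luciferase gene and grow inside erythrocytes in Albumax-based RPMI medium with compound for one erythrocytic cycle. Activity is scored as loss of luminescent signal.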
# AMA1 RON2 block – inhibitors of Plasmodium falciparum AMA1-RON2 interaction. Potency, µM (doses to about 58.2 µM), for inactives: top-dose activity change, negative = inhibition, usual class: inhibitors. AID 720542. AlphaScreen AMA1-biotinylated RON2 peptide binding. hit rate 0.2% among 360,000;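 further: 0% = vehicle wells and -100% = peptide control; nearly all actives have a fitted effect of over 45% in size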
#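 AMA1 (3D7) with his tag at 25 nM final met compounds first, then biotinylated RON2 peptide at 25 nM; detection used donor plus acceptor beads, 10 µg/mL apiece, read by AlphaScreen after 30 min at room temperature.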
# HCV inhibitor – blocks hepatitis C virus | Huh7.5.1 HCVcc-Cre infection, luciferase reporter, 44 h | Potency, µM (top dose mostly 41.8 µM), inactives show at the top dose activity change, negative = inhibition, usual class: inhibitors | hit rate 3.4% among 340,000 | AID 651820
#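 HCVcc-Cre virus at an moi near 0.5 was added right after compound to cells cultured 4 h from seeding (1,000 cells/well). Luciferase activity was determined 44 h later, 15 min after substrate addition at RT.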
# Pf growth 96h – P. falciparum growth inhibition at 96 hour, primary screen for plastid delayed-death inhibitors; P. falciparum luciferase reporter growth, 96 h; Potency, µM (doses to about 28.7 µM), for the others: at the top dose activity change, negative = inhibition, most hits filed as inhibitors; AID 504834; hit rate 6.9% among 320,000
#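 Infected RBCs, 2% Hct / 0.05% parasitemia final; luciferase-reporter P. falciparum; cpd 96 h, 37 C, 5% CO2; luciferase detection reagent; luminescence.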
# The depositor's hits bear a star; ? = inconclusive; nt = not tested or not shown; ! = a repeat was not active; [ ] = remark or other dose. The call rests on the fitted dose curve; in most records, active means well fitted curve in the direction sought with a large enough effect; inconclusive means small, poorly fitted or top-dose-only effect, or another doubt; inactive means no such curve, though single readings can be large; an effect the other way counts as inactive or inconclusive. Unless noted, on the % scale 0 is the no-effect control and ±100 the full control effect; potency means the concentration at half of the fitted maximal effect.
SMILES,Pf growth 48h,AMA1 RON2 block,HCV inhibitor,Pf growth 96h
N#C/C(=C\c1ccc(OCCN2CCOCC2)cc1)C(=O)Nc1ccccc1F,3%,-4%,8%,108%
O=C1NCCN/C1=C\C(=O)c1ccc(Br)cc1,201%,0%,10%,346%
CSC1=C(C#N)C(c2ccc(C)s2)CC(=O)N1 (centres undefined),12%,-6%,-3%,2.3µM*
COc1ccc(/C=C/C(=O)c2nc3ccccc3n2CC(=O)c2ccc(OC)cc2)cc1,10µM*,18%,-18%,-186%
CCN1CCN(Cc2cc(Br)cc(Br)c2O)CC1,1.7µM*,18%,?,nt
Cc1csc(NC(=O)CSc2nc3[nH]c(=O)cc(O)c3s2)n1,nt,-5%,10µM*,nt
C=CCC1(CC=C)CC(Cc2cnccn2)N(C(=O)OC(C)(C)C)C1 (centres undefined),nt,17%,nt,nt
CCN(CC)CCOc1ccc(C(O)(Cc2ccc(Cl)cc2)c2ccc(C)cc2)cc1 (centres undefined),13µM*,nt,nt,9.5µM*
COc1ccc2c(c1)[C@H]1[C@H](CO2)[C@H](c2ccccc2)[C@]2(C)C(=O)Nc3ccc(C)cc3C(=O)N12,nt,-4%,11µM*,nt
COc1ccc(NC(=O)c2ccc(C(=O)c3ccccc3)o2)cc1,7.4µM*,17%,-6%,36%
CO[C@H]1C=CO[C@@]2(C)Oc3c(C)c(O)c4c(O)c(c(C=NN5CCN(C)CC5)c(O)c4c3C2=O)NC(=O)C(C)=CC=C[C@H](C)[C@H](O)[C@@H](C)[C@@H](O)[C@@H](C)[C@H](OC(C)=O)[C@@H]1C,1.2µM*,?,1%[8.37 µM],1.2µM*
CCOC(=O)CCc1c(C)n[nH]c1C,28%,8%,5%,-4%
O=C(Nc1ccc(Cl)cc1Cl)C1CCC(=O)N1Cc1ccccc1Cl (centres undefined),?,-3%,7%,8.3µM*
CCOc1ccccc1N1CCN(C(=O)C2=CC=CN3CCS(=O)(=O)N=C23)CC1,-9%,1%,1%,-22%
COc1cc2c(cc1OC)C(CNC(=O)C=Cc1ccccc1)C2 (centres undefined),nt,-8%,nt,nt
C#Cc1ccc(NC(=O)C2(C)CCN2C(=O)c2cc(C)n(C)n2)cc1 (centres undefined),nt,10%,nt,nt
Oc1ccc(C=NC2CCCCC2)c(O)c1,9%,5%,1%,10µM*
Cc1nc(C(F)(F)F)c(C(=O)N/N=C(\N)c2ccccn2)s1,?,-52%,13µM*,?
CCNC(=S)N1CCc2cc(OC)c(OC)cc2C1COc1ccc(F)cc1 (centres undefined),?,-8%,-8%,8.3µM*
CCCCn1c(=O)c(C(=O)NCc2ccco2)c(O)c2ccccc21,?,7%,14µM*,44%
O=C(COc1ccccc1)NC(=S)Nc1cccc([N+](=O)[O-])c1,5%,46%,-4%,1.7µM*
COc1ccc(C2CC3(CC(C)(C)NC(=S)N3)Oc3cc(O)cc(C)c32)cc1 (centres undefined),?,51%,?,4.1µM*
CCOC(=O)Cc1csc(NC(=O)c2cccc(OC)c2)n1,10%,10%,-27%,13%
O=C(O)c1ccc(C2Nc3ccccc3C(=O)N2Cc2ccccc2)cc1 (centres undefined),?,-9%,-19%,?
O=C(C[C@@H]1C[C@@H]2c3cc(NC(=O)C4CCOCC4)ccc3O[C@@H]2[C@H](CO)O1)NCc1ccccn1,nt,2%,nt,nt
SMILES,Pf growth 48h,AMA1 RON2 block,HCV inhibitor,Pf growth 96h
CCNC(=O)C1CCCN(C(=O)c2ccc3c(c2)CCO3)CC1 (centres undefined),nt,-7%,nt,nt
CC(C)(O)C#Cc1ccc(CN2CCCC(CO)(Cc3cccc(Cl)c3)C2)cc1 (centres undefined),?,-9%,?,-12%
Cc1oc(-c2ccccc2Cl)nc1CN1CCCN(C(=O)c2ccco2)CC1,-20%,-5%,-13%,-2%
OCCC1CN(CCCn2cccn2)CCN1C1CCCCC1 (centres undefined),10%,4%,9%,39%
O=C(O)c1ccc(-n2cc(-c3cc4ccccc4oc3=O)[nH]c2=S)cc1,127%,-4%,-21%,0.17µM*
CCOC(=O)c1ccc(NC(=O)C2CCN(C(=O)c3ccc(OC)c(OC)c3)CC2)cc1,?,0%,10µM*,nt
COc1cc2c(cc1OC)C(c1ccccc1)N(C(=O)CSCC(=O)O)CC2 (centres undefined),-29%,-3%,7%,?
O=[N+]([O-])c1ccc2nn(Cc3ccccc3)cc2c1,13%,-5%,-12%,5%
OCCOCCN1CCN(C(c2ccccc2)c2ccc(Cl)cc2)CC1 (centres undefined),?,-11%,1.4µM*!,?
CC(=O)Nc1ccc(Oc2cncc(Cl)c2)nc1,10%,2%,-11%,26%
COc1cccc(C(=O)C2CCCN(C3CCOCC3)C2)c1 (centres undefined),-2%,8%,2%,2.3µM*
NNC(=O)CCc1ccc(S(=O)(=O)N2CCOCC2)cc1,-21%,58%,7%,1%
CC(=O)c1cccc(NC(=O)c2cc(S(=O)(=O)N3CCCCC3)ccc2N2CCOCC2)c1,nt,10%,nt,nt
CCOCc1cn(CC(=O)c2ccc([N+](=O)[O-])cc2)c(C)nc1=N,1µM*,-6%,?,nt
CCCc1cc(=O)[nH]c(SCC(=O)N2CCOCC2)n1,16%,-5%,2%,?
Nc1nc(N)c2c(ccc3c2ccn3Cc2cccc([N+](=O)[O-])c2)n1,nt,32µM*,nt,nt
CN(CCOc1ccc(Cl)cc1)CC(O)c1ccccc1 (centres undefined),9.3µM*,2%,?,?
CCCOc1ccc2oc(=O)c3c(c2c1)CCCN3C(=O)CN(C)Cc1ccccc1,?,-8%,?,?
Cc1cc(NC(=O)CS(=O)(=O)Cc2ccccc2)no1,8%,?,21%,-1%
CCOc1ccc(S(=O)(=O)NCc2ccc3c(c2)OCO3)cc1C(=O)O,nt,3%,16%,3%
CCS(=O)(=O)c1ccc(-c2cccc(NC(=O)c3ccco3)c2)nn1,?,16%,?,?
COc1ccc(C(=O)c2ccccc2)c(O)c1,?,6%,-19%,15µM*!
CCOC(=O)N1CCC(NCCNC(=O)c2ccc(F)c(F)c2)CC1,10%,-1%,16%,49%
Cc1ccc(S(=O)(=O)N2CCC(n3nnc4cc(C)ccc43)CC2)cc1,?,8%,11%,?
CCOC(=O)C1(Cc2ccc(Cl)cc2)CCN(C(=O)c2cc(C)nc(C)n2)CC1,1%,-15%,8%,?
